Experimental data from the supplement of paper PMC7695840.
Counter-ions that a name gives are not always drawn.

Tests used:
[1] = test system: Staphylococcus aureus MW2 delta-mecA (mecA-); experiment: normalized GFP fluorescence (growth of mecA- strain) (fraction of control range); higher = more growth of mecA- strain; conditions: compound concentration: 150 uM; cefoxitin: subinhibitory; fluorescent label: GFP
Method in brief: (§1)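 Single-replicate 1536-well plates carried 150 μM compound (1.5% DMSO), onto which 5 µL/well of a 1:1 mix of pre-induced S. aureus MW2 cells was dispensed: gene-carrying cells tagged with DsRed and deletion cells tagged with GFP, in LB with a subinhibitory antibiotic dose set daily. Incubation ran 20 h at 37 °C, 90% humidity, unshaken, followed by DsRed (540/590) and GFP (485/520) reads. Per-plate scaling of each channel used single-strain control medians, and plates with high untreated ratios and rows with DsRed/GFP >10 were excluded.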

[2] = test system: Staphylococcus aureus MW2 (mecA+); experiment: normalized DsRed fluorescence (growth of mecA+ strain) (fraction of control range); higher = more growth of mecA+ strain; conditions: compound concentration: 150 uM; cefoxitin: subinhibitory; fluorescent label: DsRed
Method in brief: as §1

Compound	normalized GFP fluorescence [1]	normalized DsRed fluorescence [2]
CC(=O)O[C@H]1CC[C@@]2(C)C(=CC[C@@H]3[C@@H]2CC[C@]2(C)C(c4cccnc4)=CC[C@@H]32)C1 [Abiraterone Acetate (CB7630)]	0.278	0.65
CCc1c2c(nc3ccc(OC(=O)N4CCC(N5CCCCC5)CC4)cc13)-c1cc3c(c(=O)n1C2)COC(=O)[C@]3(O)CC	0.461	0.626
OCCN1CCN(CCCN2c3ccccc3Sc3ccc(C(F)(F)F)cc32)CC1	0.0603	1.68
COCCCC/C(=N\OCCN)c1ccc(C(F)(F)F)cc1	0.551	0.562
O=C(OOC(=O)c1ccccc1)c1ccccc1	0.437	0.519
CCN(CC)CC(=O)Nc1c(C)cccc1C	0.574	0.76
COc1cc(OC)c(C(=O)CCCN2CCCC2)c(OC)c1 [Buflomedil HCl]	0.4	0.499
COc1cc(N)c(Cl)cc1C(=O)NC1CCN(CCCOc2ccc(F)cc2)CC1OC (centres undefined)	0.458	0.643
CN/C(=N\CCSCc1nc[nH]c1C)NC#N	0.567	1.05
CC(=O)N(O)CCCCCNC(=O)CCC(=O)N(O)CCCCCNC(=O)CCC(=O)N(O)CCCCCN	0.272	1.26
CN1CCN(CC/C=C2/c3ccccc3Sc3ccc(S(=O)(=O)N(C)C)cc32)CC1	0.0289	1.9
CC(=O)OCC[N+](C)(C)C	0.311	0.859
Nc1ccc(C(=O)O)cc1	0.617	0.958
Cc1ncc(CO)c(CO)c1O	0.208	0.816
Cc1ccc(C)c(OCCCC(C)(C)C(=O)O)c1	0.121	1.54
NNCCc1ccccc1	0.153	0.707
COc1cc2nc(N3CCN(C(=O)C4CCCO4)CC3)nc(N)c2cc1OC (centres undefined) [Terazosin HCl (Hytrin)]	0.321	0.745
O=C1Cc2cc(CCN3CCN(c4nsc5ccccc45)CC3)c(Cl)cc2N1	0.33	0.989
O=C(OCc1ccccc1)c1ccccc1	0.269	0.596
CCN[C@H]1CN(CCCOC)S(=O)(=O)c2sc(S(N)(=O)=O)cc21	0.268	0.875
Cc1[nH]c2ccccc2c1CCNCc1ccc(/C=C/C(=O)NO)cc1 [Panobinostat]	0.228	1.43

Compound	normalized GFP fluorescence [1]	normalized DsRed fluorescence [2]
CC(C)Cc1ccc(C(C)C(=O)O)cc1 (centres undefined)	0.142	0.294
CCN(CC)C(=O)N1CCN(C)CC1	0.599	0.455
O=c1oc2cc(O)ccc2s1 [Tioxolone]	0.428	0.731
CC(=O)OCC(CCn1cnc2cnc(N)nc21)COC(C)=O	0.204	0.667
CC(C)[C@H]1CC[C@H](C(=O)N[C@H](Cc2ccccc2)C(=O)O)CC1	3.92e-05	0.513
CNCC[C@@H](Oc1ccccc1C)c1ccccc1	0.319	0.638
CCN1CC(CCN2CCOCC2)C(c2ccccc2)(c2ccccc2)C1=O (centres undefined)	0.294	0.634
CCCCCCc1ccc(O)cc1O	0.0569	1.59
Cc1ccccc1N1C(=O)c2cc(S(N)(=O)=O)c(Cl)cc2NC1C (centres undefined)	0.113	1.33
CN1CCCCC1CCN1c2ccccc2Sc2ccc([S+](C)[O-])cc21 (centres undefined)	0.265	1.16
CN1C(C(=O)Nc2ccccn2)=C(O)c2sc(Cl)cc2S1(=O)=O	0.116	0.318
Nc1cccc2c1CN(C1CCC(=O)NC1=O)C2=O (centres undefined) [Lenalidomide]	0.34	0.974
N[C@@H](CC(=O)N1CCn2c(nnc2C(F)(F)F)C1)Cc1cc(F)c(F)cc1F	0.306	0.577
C=CC[C@@H]1/C=C(\C)C[C@H](C)C[C@H](OC)[C@H]2O[C@@](O)(C(=O)C(=O)N3CCCC[C@H]3C(=O)O[C@H](/C(C)=C/[C@@H]3CC[C@@H](O)[C@H](OC)C3)[C@H](C)[C@@H](O)CC1=O)[C@H](C)C[C@@H]2OC [FK-506 (Tacrolimus)]	0.0621	1.04
CC1(C)NC(=O)N(c2ccc([N+](=O)[O-])c(C(F)(F)F)c2)C1=O	0.333	0.86
Nc1nc2ccc(OC(F)(F)F)cc2s1	0.622	0.37
COc1cc(NC(C)CCCN)c2ncccc2c1 (centres undefined)	-0.00346	0.672
Cc1cc(NS(=O)(=O)c2ccc(N)cc2)no1	0.0197	0.744
N#Cc1ccc(C(c2ccc(C#N)cc2)n2cncn2)cc1	0.628	0.758
COc1cc(NS(=O)(=O)c2ccc(N)cc2)nc(OC)n1	0.338	1.32
CC(=O)c1ccc2c(c1)N(CCCN1CCN(CCO)CC1)c1ccccc1S2	0.252	1.08
